# Source: PubChem BioAssay (NCI)
# About 79,000 compounds went through this panel and 15% of them were active in at least one assay; those are over-represented in the sample as a whole. Unmarked numbers belong to inactive results. The source made the active and inactive calls. Rule as the data show it: active = growth inhibition above about 70%; inactive = the rest.
# Experiment: NCI Yeast Anticancer Drug Screen. Data for the mec2-1 strain (AID 157)
# Conditions: S. cerevisiae mec2-1 strain, at 5.0 µM (retest, dose inferred, filed as 0.5), stronger effect = higher value
# Outline: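 Strain: mec2-1 (DNA repair/cell cycle alteration). Compound exposure, then growth measured; inhibition expressed relative to vehicle.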
row,Compound,growth inhibition
1,CC(C)c1ccc2c(c1)CC[C@@H]1[C@](C)(CO)CCC[C@]21C,4%
2,O=c1c2ccccc2ncn1Cc1ccccc1[N+](=O)[O-],-2%
3,O=C(NO)C(=O)Nc1cc(Cl)ccc1Cl,-8%
4,CCCCCCCCCCCCOC(=O)C[n+]1cccc(C(=O)Nc2ccccc2)c1,97% (active)
5,O=C1C=CC(=O)c2ccc(=O)ccc21,25%
6,Cn1c(=O)nc2n(-c3ccc(Cl)cc3)c3cc(Cl)ccc3nc-2c1=O,4%
7,Clc1ccc(CN2COc3c(ccc4ccccc34)C2)cc1,3%
8,C1CCN(c2nc(N3CCOCC3)c3[nH]c(N4CCCCC4)nc3n2)CC1,5%
9,O=C1c2ccccc2-c2cc([N+](=O)[O-])c([N+](=O)[O-])cc21,19%
10,CCC[CH2][Sn]([CH2]CCC)([O]C(=O)Cc1ccc(F)cc1)[O]C(=O)Cc1ccc(F)cc1,30%
11,ClCc1ccc2oc3ccccc3c2c1,1%
12,O=C1Oc2ccccc2C(=O)/C1=C/N1C(=O)/C(=C/c2ccc([N+](=O)[O-])cc2)SC1=S,-4%
13,COC1=CC(=O)c2ncc(Cl)cc2C1=O,-2%
14,CN(C)c1ccc(C(c2ccc(N(C)C)cc2)c2ccc3c(c2)OCO3)cc1,99% (active)
15,CC(C)(C)OC(=O)CSC#N,16%
16,CN=c1ss/c(=N\C(=S)N(C)C)n1-c1ccccc1,-11%
17,CCCCCCCCCCCCCCCBr,-9%
18,O=c1c2ccccc2[nH]c2c1[nH]c1ccccc12,11%
19,COc1cc(/C=C/c2cc[n+](C)cc2)ccc1O,12%
20,COc1cc(C2c3cc4c(cc3C(OC3CCCCO3)C3COC(=O)C23)OCO4)cc(OC)c1OC (stereo not drawn),-1%

row,Compound,growth inhibition
1,O=S(=O)(N/N=C/c1ccc(Cl)cc1Cl)c1ccccc1,-4%
2,Cc1ccc(C(=O)/C(Cl)=N/O)cc1,10%
3,Cc1ccnc(NS(=O)(=O)c2ccc(N=Cc3c4ccccc4nc4cc(Cl)ccc34)cc2)n1,32%
4,COc1cc(CCN=Cc2cc(Cl)cc(Cl)c2O)c([N+](=O)[O-])cc1OC,42%
5,COc1ccc(C(C)c2cc3c(cc2OC/C(C)=N/NC(N)=O)OCO3)cc1 (stereo not drawn),43%
6,C/C(CCC1CCc2ccccc2C1)=N\NC(N)=O (stereo not drawn),-4%
7,Cc1nc(C(N)=S)sc1C(=O)CC(=O)C(=O)Nc1nc2ccccc2[nH]1,11%
8,Clc1ccc([O][In]([O]c2ccc(Cl)cn2)[O]c2ccc(Cl)cn2)nc1,8%
9,Cc1ccc(S(=O)(=O)C(=S)Sc2ccccc2)cc1,8%
10,Fc1ccc2[nH]ccc2c1,-22%
11,C(=C/c1ccccc1)/C=N/Nc1ccccc1,-52%
12,O=S1(=O)CC2C1C1(Cl)OC2(Cl)c2ccccc21 (stereo not drawn),16%
13,CCCNC(=O)C(=O)NNc1ccccc1,6%
14,C/C(=N/O)c1cccc(C(F)(F)F)c1,-50%
15,COC1=CC(=O)c2c(O)c3c(c(O)c2C1=O)OC1(Oc2c(cc4cc(C)oc(=O)c4c2O)CC1O)C3O (stereo not drawn),98% (active)
16,CC(C)C1/C(=N/O)CC(c2ccccc2)N(N=O)C1c1ccccc1 (stereo not drawn),-13%
17,Cc1c(N)nc(C2CC(=O)N2CC(N)C(N)=O)nc1C(=O)NC(C(=O)NC(C)C(O)C(C)C(=O)NC(C(=O)NCCc1nc(-c2nc(C(=O)NCCCNC3CCCC3)cs2)cs1)C(C)O)C(OC1OC(CO)C(O)C(O)C1OC1OC(CO)C(O)C(OC(N)=O)C1O)c1cnc[nH]1 (stereo not drawn),97% (active)
18,CCOC(=O)C1(Br)CCN(S(=O)(=O)c2ccc(C)cc2)c2ccccc2C1=O (stereo not drawn),10%
19,O=C(C[n+]1ccccc1)c1ccc2ccc3ccc(Cl)cc3c2c1,0%

# Same assay, conditions: S. cerevisiae mec2-1 strain, at 50.0 µM (retest, dose inferred, filed as 5.0), stronger effect = higher value
row,Compound,growth inhibition
1,CC(C)c1ccc2c(c1)CC[C@@H]1[C@](C)(CO)CCC[C@]21C,94% (active)
2,O=c1c2ccccc2ncn1Cc1ccccc1[N+](=O)[O-],7%
3,O=C(NO)C(=O)Nc1cc(Cl)ccc1Cl,90% (active)
4,CCCCCCCCCCCCOC(=O)C[n+]1cccc(C(=O)Nc2ccccc2)c1,99% (active)
5,O=C1C=CC(=O)c2ccc(=O)ccc21,99% (active)
6,Cn1c(=O)nc2n(-c3ccc(Cl)cc3)c3cc(Cl)ccc3nc-2c1=O,9%
7,Clc1ccc(CN2COc3c(ccc4ccccc34)C2)cc1,43%
8,C1CCN(c2nc(N3CCOCC3)c3[nH]c(N4CCCCC4)nc3n2)CC1,90% (active)
9,O=C1c2ccccc2-c2cc([N+](=O)[O-])c([N+](=O)[O-])cc21,45%
10,CCC[CH2][Sn]([CH2]CCC)([O]C(=O)Cc1ccc(F)cc1)[O]C(=O)Cc1ccc(F)cc1,30%
11,ClCc1ccc2oc3ccccc3c2c1,0%
12,O=C1Oc2ccccc2C(=O)/C1=C/N1C(=O)/C(=C/c2ccc([N+](=O)[O-])cc2)SC1=S,82% (active)
13,COC1=CC(=O)c2ncc(Cl)cc2C1=O,92% (active)
14,CN(C)c1ccc(C(c2ccc(N(C)C)cc2)c2ccc3c(c2)OCO3)cc1,62%
15,CC(C)(C)OC(=O)CSC#N,95% (active)
16,CN=c1ss/c(=N\C(=S)N(C)C)n1-c1ccccc1,7%
17,CCCCCCCCCCCCCCCBr,12%
18,O=c1c2ccccc2[nH]c2c1[nH]c1ccccc12,25%
19,COc1cc(/C=C/c2cc[n+](C)cc2)ccc1O,7%
20,COc1cc(C2c3cc4c(cc3C(OC3CCCCO3)C3COC(=O)C23)OCO4)cc(OC)c1OC (stereo not drawn),7%

row,Compound,growth inhibition
1,O=S(=O)(N/N=C/c1ccc(Cl)cc1Cl)c1ccccc1,-11%
2,Cc1ccc(C(=O)/C(Cl)=N/O)cc1,100% (active)
3,Cc1ccnc(NS(=O)(=O)c2ccc(N=Cc3c4ccccc4nc4cc(Cl)ccc34)cc2)n1,38%
4,COc1cc(CCN=Cc2cc(Cl)cc(Cl)c2O)c([N+](=O)[O-])cc1OC,55%
5,COc1ccc(C(C)c2cc3c(cc2OC/C(C)=N/NC(N)=O)OCO3)cc1 (stereo not drawn),99% (active)
6,C/C(CCC1CCc2ccccc2C1)=N\NC(N)=O (stereo not drawn),0%
7,Cc1nc(C(N)=S)sc1C(=O)CC(=O)C(=O)Nc1nc2ccccc2[nH]1,24%
8,Clc1ccc([O][In]([O]c2ccc(Cl)cn2)[O]c2ccc(Cl)cn2)nc1,8%
9,Cc1ccc(S(=O)(=O)C(=S)Sc2ccccc2)cc1,89% (active)
10,Fc1ccc2[nH]ccc2c1,13%
11,C(=C/c1ccccc1)/C=N/Nc1ccccc1,-50%
12,O=S1(=O)CC2C1C1(Cl)OC2(Cl)c2ccccc21 (stereo not drawn),9%
13,CCCNC(=O)C(=O)NNc1ccccc1,62%
14,C/C(=N/O)c1cccc(C(F)(F)F)c1,-58%
15,COC1=CC(=O)c2c(O)c3c(c(O)c2C1=O)OC1(Oc2c(cc4cc(C)oc(=O)c4c2O)CC1O)C3O (stereo not drawn),99% (active)
16,CC(C)C1/C(=N/O)CC(c2ccccc2)N(N=O)C1c1ccccc1 (stereo not drawn),98% (active)
17,Cc1c(N)nc(C2CC(=O)N2CC(N)C(N)=O)nc1C(=O)NC(C(=O)NC(C)C(O)C(C)C(=O)NC(C(=O)NCCc1nc(-c2nc(C(=O)NCCCNC3CCCC3)cs2)cs1)C(C)O)C(OC1OC(CO)C(O)C(O)C1OC1OC(CO)C(O)C(OC(N)=O)C1O)c1cnc[nH]1 (stereo not drawn),99% (active)
18,CCOC(=O)C1(Br)CCN(S(=O)(=O)c2ccc(C)cc2)c2ccccc2C1=O (stereo not drawn),97% (active)
19,O=C(C[n+]1ccccc1)c1ccc2ccc3ccc(Cl)cc3c2c1,26%
